A selection: hits, their analogues and other compounds. The true share with any hit is near 3.5%.
TEAD-YAP block: TEAD-YAP interaction inhibition; AID 1259422; 1.4% of 640,000 active; inhibition, % at 9.12 µM; HEK-TIYL cells, TEAD-Gal4/YAP UAS-luciferase luminescence; in the data active = inhibition above about 32%;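 also: 0% = median of test compound wells and 100% = reference inhibitor wells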
FBW7 activator: activators of human E3 ligase FBW7; Q969H0; AlphaScreen FBW7–phospho-cyclin E peptide binding, activator screen; normalized activity (activation), % at 26.1 µM; 0.13% of 650,000 active; AID 1259310; in the data active = normalized activity above about 1.9%;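 also: purified mutant Fbw7 with reduced substrate affinity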
GPR151 ag: human GPR151 activation. Q8TDV0. PathHunter beta-arrestin GPR151 cells, luminescence. activation, % at 11.2 µM. 1% of 650,000 active. AID 1508602; in the data active = activation above about 4.9%;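 also: 0% = median of compound wells and 100% = cells with positive control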
MITF primary: human MITF inhibition, primary screen | AlphaScreen MITF homodimerization, bead proximity signal | inhibition, % at 2.6 µM | 0.91% of 650,000 active | AID 1259374; in the data active = inhibition above about 50%;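 also: 0% = vehicle wells with protein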
The depositor's hits bear a star.

CCOc1ccc2nc(Nc3nc(C)cc(-c4ccccc4)n3)nc(C)c2c1 was read as TEAD-YAP block -11, FBW7 activator 0, GPR151 ag 0 and MITF primary -5.
`CC1CCN(C(=O)CSc2nc3ccsc3c(=O)n2-c2ccccc2)CC1` gave TEAD-YAP block -12, FBW7 activator 0, GPR151 ag 1 and MITF primary -10.
CCN(CC)C(=O)C1CCCN(c2nc(NCc3nc4ccccc4[nH]3)c3ncn(-c4ccsc4)c3n2)C1 (stereo unspecified) was read as TEAD-YAP block 85*, FBW7 activator 0, GPR151 ag 1 and MITF primary 3.
For CC(C)CNC(=O)c1ccc2c(c1)CC(c1nc3ncc(-c4ccnc(N)n4)cc3[nH]1)CO2 (stereo unspecified) the results were TEAD-YAP block -3, FBW7 activator 0, GPR151 ag 2 and MITF primary 27.
CCOc1ccccc1C1CC(=O)NC(SCC)=C1C#N (stereo unspecified) was read as TEAD-YAP block 7, FBW7 activator 0, GPR151 ag 0 and MITF primary 12.
Cc1ccc2nc(C)c(C(=O)NN=C3CCCCCC3)n2c1 was read as TEAD-YAP block 58*, FBW7 activator 0, GPR151 ag 1 and MITF primary -5.
For CCOC(=O)c1ccc(NC(=O)CC23CC4CC(CC(C4)C2)C3)cc1 the results were TEAD-YAP block 69*, FBW7 activator 0, GPR151 ag -1 and MITF primary 10.
`CCN1CCN(CCOc2cccc3ccccc23)CC1` gave TEAD-YAP block 14, FBW7 activator 0, GPR151 ag 0 and MITF primary -17.
Cc1ccccc1-n1c(=S)sc2c(=O)n(-c3ccccc3)c(SCC(=O)c3ccccc3)nc21 was read as TEAD-YAP block -10, FBW7 activator 0, GPR151 ag 1 and MITF primary 15.
For CN1CCN(C(=O)c2ccc(-c3nc(NCCO)c4ncn(C5CCCCC5)c4n3)cc2)CC1 the results were TEAD-YAP block 15, FBW7 activator 0, GPR151 ag 0 and MITF primary 11.
O=C(CCCCCN1C(=O)c2ccccc2C1=O)Nc1ccccc1 was read as TEAD-YAP block -8, FBW7 activator 0, GPR151 ag 0 and MITF primary 3.
For OC(COc1ccccc1CNCC1(O)CCCCC1)CN1CCc2ccccc2C1 (stereo unspecified) the results were TEAD-YAP block 1, FBW7 activator 0, GPR151 ag -1 and MITF primary 7.
Nc1n[nH]c(-c2ccccc2I)n1 was read as TEAD-YAP block -5, FBW7 activator 0, GPR151 ag 0 and MITF primary 2.
Screening CC(C)NC(=O)CSc1nc(Cc2ccccc2)nc2ccccc12 returned TEAD-YAP block -12, FBW7 activator 0, GPR151 ag -1 and MITF primary -18.
CCCCNc1ncnc2ccc(Br)cc12 was read as TEAD-YAP block 45*, FBW7 activator 0, GPR151 ag 3 and MITF primary -6.
`O=c1cc2oc3cc(O)c(O)cc3c(-c3ccc4c(c3)OCO4)c-2cc1O` gave TEAD-YAP block 18, FBW7 activator -1, GPR151 ag -1 and MITF primary 113*.
Screening O=C(N/N=C/c1ccc(O)cc1O)c1ccc[n+](CCO)c1 returned TEAD-YAP block 7, FBW7 activator -1, GPR151 ag 3 and MITF primary 101*.
`COc1ccccc1C(NC(=O)c1cnccn1)c1nccn1C` (stereo unspecified) gave TEAD-YAP block 1, FBW7 activator 1, GPR151 ag 0 and MITF primary 10.
`CC1(C)c2ccccc2N(CC(=O)NCc2ccccc2)C12C=Cc1cc([N+](=O)[O-])ccc1O2` (stereo unspecified) gave TEAD-YAP block 3, FBW7 activator 0, GPR151 ag 0 and MITF primary 3.
Screening Cc1cccc(/C=N/NC(=O)C(=O)Nc2cccc(Cl)c2)c1 returned TEAD-YAP block -5, FBW7 activator 0, GPR151 ag -1 and MITF primary 2.
COCCn1c(C)cc(/C=C2\C(=O)NC(=O)N(Cc3ccco3)C2=O)c1C was read as TEAD-YAP block -6, FBW7 activator 0, GPR151 ag 0 and MITF primary 29.
For CCOCCOC(=O)c1ccc(NC(=O)C(C)(C)C)cc1 the results were TEAD-YAP block -22, FBW7 activator 0, GPR151 ag -1 and MITF primary 8.
For CCOC(=O)c1c(NC(=O)C(c2ccccc2)c2ccccc2)sc(C(N)=O)c1C the results were TEAD-YAP block 7, FBW7 activator 0, GPR151 ag 0 and MITF primary -7.
`Cc1cc(/C=C(\C#N)C(=O)NCc2ccco2)c(C)n1-c1cccc(Cl)c1` gave TEAD-YAP block -9, FBW7 activator 0, GPR151 ag 0 and MITF primary 18.
Cc1ccc(C2=N/C(=C\c3ccccc3OCc3ccccc3)C(=O)O2)cc1 was read as TEAD-YAP block 41*, FBW7 activator 0, GPR151 ag 1 and MITF primary -3.
COc1ccc(/C(C)=N\NC(=O)c2cc(-c3c(C)nn(-c4ccccc4)c3C)n[nH]2)cc1 was read as TEAD-YAP block 44*, FBW7 activator 0, GPR151 ag -1 and MITF primary 15.
`CC(C)n1cnc2c(NC3CC3)nc(N3CCN(c4ccccn4)CC3)nc21` gave TEAD-YAP block 35*, FBW7 activator 0, GPR151 ag 2 and MITF primary 12.
For Cc1c(C(C)NC(=O)c2cc(COc3cccc4cnccc34)on2)cnn1C (stereo unspecified) the results were TEAD-YAP block 43*, FBW7 activator 0, GPR151 ag -1 and MITF primary 12.
CC(C)(C)c1ccc(Oc2c(C(F)(F)F)oc3cc(OC(=O)c4cccs4)ccc3c2=O)cc1 was read as TEAD-YAP block 94*, FBW7 activator 0, GPR151 ag 0 and MITF primary -2.
Screening O=C(Nc1ccc(Cl)cc1)c1cc(Cl)ccc1[N+](=O)[O-] returned TEAD-YAP block 7, FBW7 activator 0, GPR151 ag -1 and MITF primary -6.
O=C(c1ccc2cncc(-c3ccccc3)c2n1)N1CCOCC1 was read as TEAD-YAP block 36*, FBW7 activator 0, GPR151 ag -2 and MITF primary 17.
`O=C1OC(c2ccc(-c3ccccc3)cc2)=N/C1=C\c1cccs1` gave TEAD-YAP block -2, FBW7 activator 0, GPR151 ag 1 and MITF primary 6.
`COc1cc(-c2cn[nH]c2)cc2c(=O)[nH]c(C(N)c3cccc(Cl)c3)nc12` (stereo unspecified) gave TEAD-YAP block 49*, FBW7 activator 0, GPR151 ag 3 and MITF primary 13.
`Oc1ccc(N=Nc2ncn[nH]2)c(O)c1` gave TEAD-YAP block 11, FBW7 activator 0, GPR151 ag 0 and MITF primary 92*.
Screening COc1cccc(N2C[C@@H]3C[C@@H](c4cnn(-c5ccccc5)c4)N4CCC[C@@]34C2=O)c1 returned TEAD-YAP block 37*, FBW7 activator 0, GPR151 ag 1 and MITF primary -2.

Compound activity as filed in PubChem.
